Assay [1] concerns the target Tumor necrosis factor receptor superfamily member 10B (Homo sapiens) (UniProt O14763). The assay can be described thus: viability loss of caspase-8 NB7 cells with TRAIL – with/without TRAIL, luminescence panel, confirmation (AID 651596). The conditions noted are these: NB7 neuroblastoma + caspase-8, TRAIL sensitization, NB7 Caspase-8, with TRAIL, mean of runs, at 10 µM, stronger effect = higher value.

Assay in assay [2]: as above
As to conditions: NB7 neuroblastoma + caspase-8, without TRAIL, NB7 Caspase-8, without TRAIL, mean of runs, at 10 µM.

The text below walks through data of PubChem BioAssay.

Chain of Tumor necrosis factor receptor superfamily member 10B (Homo sapiens) (O14763 whole entry, looked up): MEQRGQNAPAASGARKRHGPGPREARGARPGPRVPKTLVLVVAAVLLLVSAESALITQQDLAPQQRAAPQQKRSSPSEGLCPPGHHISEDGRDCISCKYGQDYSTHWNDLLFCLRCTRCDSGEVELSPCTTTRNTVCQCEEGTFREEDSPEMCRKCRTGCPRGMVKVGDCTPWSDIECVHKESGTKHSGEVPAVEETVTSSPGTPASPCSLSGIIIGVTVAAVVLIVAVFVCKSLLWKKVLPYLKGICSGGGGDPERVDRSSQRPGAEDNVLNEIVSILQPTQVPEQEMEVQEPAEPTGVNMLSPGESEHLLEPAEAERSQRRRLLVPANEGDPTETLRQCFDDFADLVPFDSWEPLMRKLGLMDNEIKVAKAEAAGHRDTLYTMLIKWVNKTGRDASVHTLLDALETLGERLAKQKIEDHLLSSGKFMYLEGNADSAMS

In the case of `O=[N+]([O-])c1ccc(/C=C/c2ccc3ccccc3n2)cc1`, the activity is 70.2% in assay [1] and 68.5% in assay [2].
Take `Cc1ccc2nc(-c3ccncc3)cc(C(=O)Nc3ccncc3)c2c1`: the results for the activity in assay [1] and in assay [2] were 19.9% and 6.6%, respectively.
The matching figures for `CC(=O)c1c(C)[nH]c(C(=O)Nc2nc(C)cs2)c1C`: 80.2% and 82.6%.
Regarding `COc1ccc2sc(NC(=O)c3ccco3)nc2c1`, the activity was 68.9% in assay [1] and 74.8% in assay [2].
Turning to `Nc1nc(Nc2ccccc2)nc2ccccc12`, the results for the activity in assay [1] and in assay [2] were 69.2% and 61.3%, respectively.
For `C#CCN(C[C@@H]1[C@@H](OC(=O)NCc2ccccc2F)[C@@H](OC(=O)NCc2ccccc2F)Cn2c(=O)ccc(=O)n21)S(=O)(=O)c1ccc(C)cc1`, the activity in assay [1] worked out at 95%; in assay [2], 93.6%.
As for `COc1ccc(OC)c2sc(N(CCN(C)C)C(=O)/C=C/c3cccs3)nc12`, the activity in assay [1] turned out to be 95.2%; in assay [2], 98.8%.
With `COc1cccc(C=Cc2nccc3ccccc23)c1OC`, the activity in assay [1] was 69.2%; in assay [2], 67.1%.
For the compound `COc1ccc(-c2sc3ccccc3c2-c2ccc(OCCN(C)C)cc2)cc1`, the activity in assay [1] was 52.4%; in assay [2], 73.6%.
The matching figures for `CCOC(=O)/C(=C/c1ccc(OC(F)F)cc1)C1=Nn2c(nnc2-c2ccc(Cl)cc2)SC1`: 98.8% and 97.1%.
The matching figures for `O=C(Nc1ccc(N2CCOCC2)cc1)c1cnccn1`: 84.4% and 82.8%.
Regarding `C/C(=N\NC(=O)c1ccccc1F)c1cccc(NC(=O)c2ccc(C)cc2)c1`, the activity in assay [1] is 59.8%; in assay [2], 71.5%.
As for `CCCCCCc1cc2cc(C(=O)Nc3ccc(OC)cc3)c(=O)oc2cc1O`, the activity in assay [1] is 36%; in assay [2], 32.5%.
For `Nc1nc(N)c(-c2cccc(C(F)(F)F)c2)c(Cc2cccc(C(F)(F)F)c2)n1` the same measures were 81.6% and 80.7%.
In the case of `Cc1nc(NC(=O)c2cc3ccccc3o2)sc1C`, the activity in assay [1] was 80.8%; in assay [2], 79.8%.
Turning to `CC(C)CC(/C(O)=C(\C#N)c1nc2ccccc2[nH]1)N1C(=O)c2ccccc2C1=O` (configuration not stated), the activity in assay [1] amounted to 66.3%; in assay [2] it was 61.7%.
For `COc1ccc(-c2ccc(SC)nn2)cc1` the same measures were 88.9% and 90.2%.
With `CC(=O)Nc1ccc(/C=N/Nc2nc3ccccc3[nH]2)cc1`, the activity in assay [1] was 76.2%; in assay [2], 75.5%.
In the case of `COc1cc(/C=N/Nc2nn3cnnc3c3ccccc23)cc(OC)c1OC`, the activity in assay [1] is 73.9%; in assay [2], 76.2%.
As for `Cc1ccccc1/C=C/c1nc2ccccc2c(=O)[nH]1`, the values for the activity in assay [1] and in assay [2] were 56.1% and 58.7%, respectively.
The matching figures for `COc1ccc(C(=O)O/N=C(\N)c2ccccn2)c(OC)c1`: 75.5% and 83.2%.
For `Cc1ccccc1C(=O)Nc1nnc(SCC(=O)NC2CC2)s1` the same measures were 48.7% and 45.2%.
Turning to `CCN1CCN(c2c(Cl)cccc2NC(=O)c2ccc([N+](=O)[O-])o2)CC1`, the results for the activity in assay [1] and in assay [2] were 52.3% and 61.3%, respectively.
Take `COc1cccc(NC(=O)Nc2nc(-c3ccc(OC)c(OC)c3)cs2)c1`: the activity in assay [1] amounted to 98.5%; in assay [2] it was 99.2%.
Consider `CCN1CCN(c2ccc(S(=O)(=O)N3CCCCC3)cc2NC(=O)c2ccc([N+](=O)[O-])o2)CC1`, for which the activity in assay [1] stood at 59.8%; in assay [2] it was 61.9%.
Regarding `Cc1cccc(-n2ncc3c(N4CCC(C)CC4)ncnc32)c1`, the activity was 44.7% in assay [1] and 34.7% in assay [2].
As to `Cc1ccc(C(=O)Nc2ncc(C)s2)s1`, the results for the activity in assay [1] and in assay [2] were 80.2% and 79%, respectively.
On to `O=C1Nc2ccccc2N(C(=O)c2c(F)cccc2F)C1c1nc2ccccc2[nH]1` (configuration not stated), for which the activity in assay [1] was determined as 47.6%; in assay [2] it was 60.3%.
Consider `COc1ccc(N=C2S/C(=C\c3ccc(Cl)c([N+](=O)[O-])c3)C(=O)N2CCN(C)C)cc1`, for which the activity in assay [1] turned out to be 65%; in assay [2], 90.2%.
With `c1ccc2[nH]c(-c3ccc4c(c3)OCO4)nc2c1`, the results for the activity in assay [1] and in assay [2] were 77.4% and 79.3%, respectively.
Turning to `COc1cc2c3nnc(-c4ccc(F)cc4)c-3cn(Cc3ccccc3)c2cc1OC`, the activity in assay [1] is 40.5%; in assay [2], 57.5%.
As for `COc1ccc(-c2cc3nc[nH]c(=O)c3s2)cc1`, the activity in assay [1] was 61.5%; in assay [2] it was 58.2%.
On to `Cc1ccc(-c2nn(CC(=O)NCc3cc(-c4nn(C)c(=O)c5ccccc45)ccc3C)c(=O)c3ccccc23)cc1`, for which the activity in assay [1] worked out at 90.9%; in assay [2], 35.5%.
On to `O=C(NCCOc1ccccc1)c1cccc2c1C(=O)c1ccc(Cl)cc1S2(=O)=O`, for which the activity turned out to be 35.6% in assay [1] and 54.2% in assay [2].
With `Cc1ccc(-c2ccccc2NC(=O)CCl)o1`, the results for the activity in assay [1] and in assay [2] were 47.4% and 64.3%, respectively.
Turning to `O=c1c2ccccc2oc2ccc(-c3ccc4cc[nH]c4c3)cc12`, the activity in assay [1] was 36.5%; in assay [2], 35.8%.
Turning to `O=C(Nc1cccc(O)c1)c1noc2c1CCCCC2`, the activity in assay [1] was 66.2%; in assay [2] it was 61%.
With `Nc1ncnc2c(C3OC(CO)C(O)C3O)c[nH]c12` (configuration not stated), the activity is 95.2% in assay [1] and 98.7% in assay [2].
Consider `CNC[C@@H](Cc1ccccc1)NC[C@@H](CC1CCCCC1)NCCCc1ccccc1`, for which the activity stood at 99.3% in assay [1] and 99.6% in assay [2].
As to `CC(C)Nc1ccc(-n2nc3ccccc3[n+]2[O-])cc1`, the activity in assay [1] was 62.5%; in assay [2], 61%.
`Cc1nnc(NC(=O)c2nc(S(=O)(=O)Cc3ccccc3C)ncc2Cl)s1`: the values for the activity in assay [1] and in assay [2] were 94.7% and 89.8%, respectively.
For `Cc1csc(N/N=C/c2ccccn2)n1` the same measures were 59.2% and 69.7%.
Turning to `O=c1oc2ccccc2cc1-c1csc(Nc2nc3c(F)cccc3s2)n1`, the results for the activity in assay [1] and in assay [2] were 11.9% and 5.5%, respectively.
For `OCC1OC(n2cnc3c(SCc4ccccc4)ncnc32)C(O)C1O` (configuration not stated), the activity came out at 59.9% in assay [1] and 67.1% in assay [2].
In the case of `CC(=O)n1cc(N(C(=O)CCl)c2ccc([N+](=O)[O-])cc2)c2ccccc21`, the figures for the activity in assay [1] and in assay [2] were 97.8% and 99.3%, respectively.
Consider `c1csc(-c2ccc(N3CCOCC3)nn2)c1`, for which the activity in assay [1] worked out at 69.5%; in assay [2], 69.4%.
